# Shown are actives, neighbours in structure and some others; about 1.1% of the full set was active somewhere.
# A3A deaminase: APOBEC3A ssDNA deaminase inhibitors, primary screen, selectivity assay for APOBEC3G inhibitor project, biochemical, FAM/TAMRA oligo cleavage fluorescence. AID 493011, 2011. recombinant A3A, FAM/TAMRA ssDNA deamination fluorescence. 0.41% of 330,000 active. inhibition, % at 20 µM. DNA dC->dU-editing enzyme APOBEC-3A (Homo sapiens), P31941;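 active = at least 40% inhibition at 20 µM here, with at most 30% in a related deaminase screen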
# APOBEC3G inh: APOBEC3G DNA deaminase inhibitors, primary screen, biochemical, fluorescence, single-stranded DNA substrate, uHTS; 0.28% of 330,000 active; inhibition, % at 20 µM; DNA dC->dU-editing enzyme APOBEC-3G (Homo sapiens), Q9HC16; recombinant A3G, ssDNA deamination FAM/TAMRA fluorescence; AID 493012, 2011;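 active = inhibition of at least 40% at 20 µM, with no more than 30% in the related APOBEC3A deaminase screen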
# Target sequence (Q9HC16 whole entry, looked up): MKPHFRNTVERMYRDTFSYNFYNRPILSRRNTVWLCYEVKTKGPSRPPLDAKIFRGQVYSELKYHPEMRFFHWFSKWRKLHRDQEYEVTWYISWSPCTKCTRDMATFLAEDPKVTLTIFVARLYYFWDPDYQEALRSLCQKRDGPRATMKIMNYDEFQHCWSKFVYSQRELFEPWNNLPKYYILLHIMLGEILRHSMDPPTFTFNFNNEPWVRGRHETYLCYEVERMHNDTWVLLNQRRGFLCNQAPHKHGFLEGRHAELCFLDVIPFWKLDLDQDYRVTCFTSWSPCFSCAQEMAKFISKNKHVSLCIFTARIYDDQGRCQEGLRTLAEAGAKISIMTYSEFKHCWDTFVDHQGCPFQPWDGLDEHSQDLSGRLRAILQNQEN
# Bfl-1 A1 inh: caspase 3/7 activation in MEF A1-2A-BIM cells, primary screen, A1 inhibitor project, cell-based, luminescence, HTS; 0.066% of 330,000 active; Caspase-Glo 3/7 luminescence, 3 h; percent of clofoctol response, vehicle zero; caspase activation, % (no concentration beside the values);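 active = over half of replicate activation scores above 10%, or exactly half above 10 with the replicate mean above 10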
# MIN6 prolif: inducers of MIN6 beta-cell proliferation, primary screen, ATP luminescence, uHTS | MIN6 cells proliferation, ATPlite luminescence, 48 h; cells starved in 0.2% serum; 100% = growth in 10% serum | 0.29% of 330,000 active | proliferation, % at 10 µM;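 active = compounds whose signal lies at least 3.5 SD above the mean of all wells on their plate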
# A3A conf: APOBEC3A deaminase inhibitors, retest, confirmation, selectivity assay for APOBEC3G inhibitor project, biochemical, single concentration, fluorescence readout | AID 493151, 2011 | shares compounds with A3A deaminase | inhibition, % at 20 µM | recombinant A3A, ssDNA deaminase UDG fluorescence assay | 63% of 1,400 active;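 active = inhibition reaching a set limit, 80% of the first screen's cutoff, at 20 µM in any replicate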
# UDG A3A counter: E. coli UDG inhibitors, confirmation, counter-screen for APOBEC3A inhibitor project, biochemical, single concentration, fluorescence, FAM/TAMRA oligo; UDG counterscreen, FAM/TAMRA uracil oligo fluorescence; shares compounds with A3A deaminase; inhibition, % at 20 µM; 1,000 tested, under 10 active; call rule not given here
# Hits are given with their value; . = inactive; / = no result shown.
SMILES,A3A deaminase,APOBEC3G inh,Bfl-1 A1 inh,MIN6 prolif,A3A conf,others
COc1cc(/C=N/n2c(-c3cc(C)[nH]n3)n[nH]c2=S)ccc1O,.,.,.,.,/,
CCOC(=O)c1cnc(-c2ccccc2)nc1N1CCOCC1,.,.,.,.,/,
Nc1nc2c(s1)COc1ccccc1-2,.,.,.,.,/,
CCc1cccc(NC(=O)C2CCCN2C(=O)Nc2ccc(C)cc2)c1 (stereo not drawn),.,.,.,.,/,
Cc1cc(-c2nnc3n2N=C(c2ccccc2Br)CS3)n[nH]1,.,.,.,.,/,
COc1cc(/C=C2/C(=N)N3C=CSC3=NC2=O)ccc1OCCCOc1ccccc1C,.,.,.,.,/,
CCn1c(C)c2c([n+]1CC)CC(C)(C)CC2=O,59,.,.,.,76,UDG A3A counter=.
Cc1noc(C)c1CSCC(=O)N(C)CC(=O)Nc1ccc(Cl)cc1,.,.,.,.,/,
COc1cc2c(cc1OC)C[N+](C)(C)CC2,45,.,.,.,75,UDG A3A counter=.
O=C(CSc1ncnc2nc[nH]c12)Nc1ccccc1C(F)(F)F,56.7,.,.,.,38.9,UDG A3A counter=.
O=C(CN(Cc1ccccc1)C(=O)CCC(=O)Nc1ccccn1)NCc1ccc(F)cc1,.,.,.,.,/,
O=C(O)c1cc(-c2ccc(/C=C3\NC(=O)N(c4ccc(Cl)cc4)C3=O)o2)ccc1Cl,.,.,.,.,/,
Clc1ccc(CNCc2cccs2)c(Cl)c1,.,.,.,.,/,
Cc1ccc(S(N)(=O)=O)cc1NC(=O)C(c1ccccc1)c1ccccc1,.,.,.,.,/,
Cc1cccc(N2CCN(C(=O)CCS(=O)(=O)c3ccc(Br)cc3)CC2C)c1 (stereo not drawn),44.7,.,.,.,.,
Cc1ccc(Nc2nc3ccccc3n3nnnc23)cc1,46.3,.,.,.,.,
Cc1nn(-c2ccc(Cl)cc2)c(=O)c2ccccc12,.,.,.,.,/,
COc1ccc(N2Cc3cccc(C(=O)N4CCOCC4)c3C2=O)cc1,.,.,.,.,/,
O=C1C2C(C(=O)N1/N=C/c1cc([N+](=O)[O-])c(O)cc1O)C1C=CC2C12CC2 (stereo not drawn),77.8,.,.,.,74.5,UDG A3A counter=.
COc1cccc(CC(=O)OCC(=O)N(C)CC(=O)Nc2ccccc2Cl)c1,.,.,.,.,/,
COc1ccc(N2Cc3cccc(C(=O)N4CCN(C(=O)c5ccco5)CC4)c3C2=O)cc1,59,.,.,.,43,
CN(C[C@H](Cc1ccccc1)N(C[C@H](Cc1ccccc1)N(CCC(C)(C)C)N=O)N=O)N=O,98,.,.,.,.,UDG A3A counter=.
C[n+]1c(/C=C/c2ccc(O)cc2)ccc2ccccc21,57.3,.,.,.,75.3,UDG A3A counter=.
CCn1c(SCC(=O)NCCc2ccccc2)nnc1C(C)C,.,.,.,.,/,
Cc1ccc(OCCn2c(Br)nc3c2c(=O)n(C)c(=O)n3C)cc1,.,.,.,.,/,
SMILES,A3A deaminase,APOBEC3G inh,Bfl-1 A1 inh,MIN6 prolif,A3A conf,others
CCC(C)(C)C1CCC2(CC1)NC(=O)N(CC(=O)N1CCN(S(=O)(=O)c3cc(C)ccc3C)CC1)C2=O (stereo not drawn),.,.,.,.,/,
C[n+]1cnc(-c2ccccc2)cc1-c1ccccc1,45,.,.,.,62,UDG A3A counter=.
CC(=O)Oc1ccc(N2C(=O)C3C4C=CC(CO)(O4)C3C2=O)cc1 (stereo not drawn),.,.,.,.,/,
COc1ccccc1N(CC(=O)Nc1ccc2c(c1)OCO2)S(=O)(=O)c1ccccc1,48.6,.,.,.,64.4,UDG A3A counter=.
CC1CCCN(CCCNC(=O)c2cn(C)c3ccc(S(=O)(=O)N(C)C4CCCCC4)cc3c2=O)C1 (stereo not drawn),.,.,.,.,/,
COc1c(S(=O)(=O)NCCCn2ccnc2)ccc(Cl)c1Cl,.,.,.,.,/,
